Reference: PubChem BioAssay AID1159580 (chemical genetic matrix, 2015)
Values joined by “and” are separate entries in the source; they are usually repeats but may differ in a detail not shown here. Equal entries are not always repeated. Screen size: about 5,500 compounds; about 2,000 (36%) were called active. Roughly 18% stayed inconclusive and do not appear here. No stated cut-off is given here; in the data, active means normalized growth mostly below about 0.91 (no sharp cut-off); inconclusive means no clear call, values can overlap the other calls; inactive means mostly above about 0.92. This is one part of the list.

Assay: chemical genetic growth profiling, strain panel (AID 1159580);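 further: tested at 20 µM; growth read once vehicle control cultures reached saturation at 30 °C; 1 = growth at the plate median or of vehicle wells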
Conditions: growth OD

Measured: normalized growth

CN1CCN2c3ccccc3Cc3ccccc3C2C1 (stereo unspecified)
inactive: S. cerevisiae deletion strains, locus YJR075W, strain HOC1, stronger effect = lower value 1 and 0.97 | S. cerevisiae deletion strains, locus YKL009W, strain mrt4, stronger effect = lower value 0.999 | S. cerevisiae deletion strains, locus YKL068W, stronger effect = lower value 0.991 | S. cerevisiae deletion strains, locus YKL085W, strain MDH1 (second series), stronger effect = lower value 0.987 | S. cerevisiae deletion strains, locus YKL085W, strain MDH1, stronger effect = lower value 0.987 | S. cerevisiae deletion strains, locus YKL160W, strain elf1, stronger effect = lower value 0.989 | S. cerevisiae deletion strains, locus YKL190W, strain CNB1, stronger effect = lower value 1.02 | S. cerevisiae deletion strains, locus YKR001C, strain vps1, stronger effect = lower value 0.976 | S. cerevisiae deletion strains, locus YKR026C, strain gcn3, stronger effect = lower value 1 | S. cerevisiae deletion strains, locus YKR091W, strain srl3, stronger effect = lower value 1.01 | S. cerevisiae deletion strains, locus YLL001W, strain dnm1, stronger effect = lower value 0.982 | S. cerevisiae deletion strains, locus YLL026W, stronger effect = lower value 0.997 | S. cerevisiae deletion strains, locus YLL041C, strain sdh2, stronger effect = lower value 1 | S. cerevisiae deletion strains, locus YLR027C, strain aat2, stronger effect = lower value 1 | S. cerevisiae deletion strains, locus YLR039C, strain RIC1, stronger effect = lower value 1.03 | S. cerevisiae deletion strains, locus YLR058C, strain SHM2, stronger effect = lower value 1.01 | S. cerevisiae deletion strains, locus YLR102C, strain apc9, stronger effect = lower value 0.994 | S. cerevisiae deletion strains, locus YLR113W, strain HOG1, stronger effect = lower value 0.996 | S. cerevisiae deletion strains, locus YLR221C, strain rsa3, stronger effect = lower value 0.993 | S. cerevisiae deletion strains, locus YLR258W, strain gsy2, stronger effect = lower value 0.987 | S. cerevisiae deletion strains, locus YLR262C, strain YPT6 (second series), stronger effect = lower value 0.991 | S. cerevisiae deletion strains, locus YLR262C, strain YPT6, stronger effect = lower value 1.05 | S. cerevisiae deletion strains, locus YLR268W, strain sec22, stronger effect = lower value 0.974 | S. cerevisiae deletion strains, locus YLR320W, strain mms22, stronger effect = lower value 0.985 | S. cerevisiae deletion strains, locus YLR330W, strain CHS5, stronger effect = lower value 1.01 | S. cerevisiae deletion strains, locus YLR342W, strain FKS1 (second series), stronger effect = lower value 0.985 | S. cerevisiae deletion strains, locus YLR342W, strain FKS1, stronger effect = lower value 0.999 | S. cerevisiae deletion strains, locus YLR357W, strain rsc2, stronger effect = lower value 1.01 | S. cerevisiae deletion strains, locus YLR370C, strain arc18, stronger effect = lower value 1 | S. cerevisiae deletion strains, locus YLR371W, strain rom2, stronger effect = lower value 1 | S. cerevisiae deletion strains, locus YLR384C, strain iki3, stronger effect = lower value 1 | S. cerevisiae deletion strains, locus YLR418C, strain cdc73, stronger effect = lower value 0.989 | S. cerevisiae deletion strains, locus YML016C, strain PPZ1, stronger effect = lower value 1.01 | S. cerevisiae deletion strains, locus YML032C, strain rad52, stronger effect = lower value 1 | S. cerevisiae deletion strains, locus YML120C, strain ndi1, stronger effect = lower value 1 | S. cerevisiae deletion strains, locus YML124C, strain tub3, stronger effect = lower value 0.994 | S. cerevisiae deletion strains, locus YMR058W, strain fet3, stronger effect = lower value 1.01 | S. cerevisiae deletion strains, locus YMR078C, strain ctf18, stronger effect = lower value 0.987 | S. cerevisiae deletion strains, locus YMR125W, strain sto1, stronger effect = lower value 1 | S. cerevisiae deletion strains, locus YMR129W, stronger effect = lower value 0.981 | S. cerevisiae deletion strains, locus YMR205C, strain PFK2, stronger effect = lower value 0.982 | S. cerevisiae deletion strains, locus YMR223W, strain ubp8, stronger effect = lower value 0.986 | S. cerevisiae deletion strains, locus YMR231W, strain pep5, stronger effect = lower value 1 | S. cerevisiae deletion strains, locus YMR263W, strain SAP30, stronger effect = lower value 1.01 and 0.995 | S. cerevisiae deletion strains, locus YMR307W, strain GAS1, stronger effect = lower value 1.04 | S. cerevisiae deletion strains, locus YNL067W, strain RPL9B, stronger effect = lower value 1.02 | S. cerevisiae deletion strains, locus YNL071W, strain lat1, stronger effect = lower value 0.998 | S. cerevisiae deletion strains, locus YNL128W, strain TEP1, stronger effect = lower value 1.02 | S. cerevisiae deletion strains, locus YNL153C, strain GIM3, stronger effect = lower value 1.02 and 0.974 | S. cerevisiae deletion strains, locus YNL175C, strain NOP13, stronger effect = lower value 1.02 | S. cerevisiae deletion strains, locus YNL183C, strain NPR1, stronger effect = lower value 0.919 | S. cerevisiae deletion strains, locus YNL197C, strain WHI3, stronger effect = lower value 1.02 | S. cerevisiae deletion strains, locus YNL209W, strain ssb2, stronger effect = lower value 0.997 | S. cerevisiae deletion strains, locus YNL224C, strain SQS1, stronger effect = lower value 1.02 | S. cerevisiae deletion strains, locus YNL233W, strain BNI4, stronger effect = lower value 1.02 | S. cerevisiae deletion strains, locus YNL248C, strain rpa49, stronger effect = lower value 0.994 | S. cerevisiae deletion strains, locus YNL250W, strain rad50, stronger effect = lower value 0.985 | S. cerevisiae deletion strains, locus YNL271C, strain bni1, stronger effect = lower value 0.981 | S. cerevisiae deletion strains, locus YNL298W, strain CLA4, stronger effect = lower value 0.99 | S. cerevisiae deletion strains, locus YNL307C, strain MCK1, stronger effect = lower value 0.993 | S. cerevisiae deletion strains, locus YNL322C, strain KRE1 (second series), stronger effect = lower value 0.996 | S. cerevisiae deletion strains, locus YNL322C, strain KRE1, stronger effect = lower value 1.02 | S. cerevisiae deletion strains, locus YNR049C, strain mso1, stronger effect = lower value 1 | S. cerevisiae deletion strains, locus YNR052C, strain pop2, stronger effect = lower value 0.989 | S. cerevisiae deletion strains, locus YOL006C, strain TOP1, stronger effect = lower value 1.02 | S. cerevisiae deletion strains, locus YOL012C, strain htz1 0.782 | S. cerevisiae deletion strains, locus YOL147C, strain pex11, stronger effect = lower value 0.991 | S. cerevisiae deletion strains, locus YOR001W, strain rrp6, stronger effect = lower value 0.99 | S. cerevisiae deletion strains, locus YOR061W, strain CKA2, stronger effect = lower value 1.02 | S. cerevisiae deletion strains, locus YOR069W, strain VPS5, stronger effect = lower value 1.01 | S. cerevisiae deletion strains, locus YOR070C, strain gyp1, stronger effect = lower value 0.999 | S. cerevisiae deletion strains, locus YOR080W, strain dia2, stronger effect = lower value 1.01 | S. cerevisiae deletion strains, locus YOR083W, strain WHI5 (second series), stronger effect = lower value 0.985 | S. cerevisiae deletion strains, locus YOR083W, strain WHI5, stronger effect = lower value 0.983 | S. cerevisiae deletion strains, locus YOR106W, strain vam3, stronger effect = lower value 0.986 | S. cerevisiae deletion strains, locus YOR136W, strain idh2, stronger effect = lower value 0.992 | S. cerevisiae deletion strains, locus YOR144C, strain elg1, stronger effect = lower value 0.99 | S. cerevisiae deletion strains, locus YOR184W, strain ser1, stronger effect = lower value 0.98 | S. cerevisiae deletion strains, locus YOR231W, strain MKK1, stronger effect = lower value 0.973 | S. cerevisiae deletion strains, locus YOR265W, strain rbl2, stronger effect = lower value 1 | S. cerevisiae deletion strains, locus YOR270C, strain vph1, stronger effect = lower value 0.993 | S. cerevisiae deletion strains, locus YOR290C, strain snf2, stronger effect = lower value 0.928 | S. cerevisiae deletion strains, locus YOR316C, strain cot1, stronger effect = lower value 0.989 | S. cerevisiae deletion strains, locus YPL051W, strain arl3, stronger effect = lower value 0.988 | S. cerevisiae deletion strains, locus YPL055C, strain LGE1, stronger effect = lower value 1.04 | S. cerevisiae deletion strains, locus YPL078C, strain atp4, stronger effect = lower value 0.983 | S. cerevisiae deletion strains, locus YPL106C, strain sse1, stronger effect = lower value 0.989 | S. cerevisiae deletion strains, locus YPL240C, strain hsp82, stronger effect = lower value 1.01 | S. cerevisiae deletion strains, locus YPL241C, strain CIN2, stronger effect = lower value 1.01 | S. cerevisiae deletion strains, locus YPL256C, strain CLN2, stronger effect = lower value 0.99 | S. cerevisiae deletion strains, locus YPR119W, strain clb2, stronger effect = lower value 0.988 | S. cerevisiae deletion strains, locus YPR141C, strain kar3, stronger effect = lower value 0.975 | S. cerevisiae deletion strains, locus YPR163C, strain tif3, stronger effect = lower value 0.984 | S. cerevisiae deletion strains, locus YPR167C, strain met16, stronger effect = lower value 0.987 | S. cerevisiae deletion strains, strain wtn01, stronger effect = lower value 0.97 | S. cerevisiae strains, strain wild type, stronger effect = lower value 1.01
